Reference: PubChem BioAssay
The source made the active and inactive calls.

Key:
[1] = compound effects on lung adenocarcinoma cell viability – A549, calcein-AM fluorescence, 48 h, basal, profiling panel (AID 1162); details: higher = more signal
[2] = compound effects on differentiated 3T3-L1 adipocyte viability – cell-based, 3T3-L1 adipocytes, calcein-AM fluorescence, 48 h, basal, profiling panel (AID 1163); details: 3T3-L1 adipocytes viability, higher = more signal
[3] = compound effects on hepatocellular carcinoma cell viability – HepG2, calcein-AM fluorescence, 48 h, basal, profiling panel (AID 1164); details: higher = more signal
[4] = compound effects on multiple myeloma cell viability – MM1S, calcein-AM fluorescence, 48 h, basal, profiling panel (AID 1165); details: higher = more signal;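 further: viability of MM1S multiple myeloma cells under basal unstimulated conditions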
[5] = calcein-AM signal in unstimulated myeloma cells – cell-based, calcein-AM fluorescence, 48 h, PK04 Diversity Set, profiling panel (AID 1166); details: RPMI8226 myeloma viability, higher = more signal;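 further: cells grown under basal conditions without added stimulus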
[6] = JC-1 mitochondrial signal, unstimulated HepG2 cells – cell-based, JC-1 fluorescence, 24 h, 100 nL compound, profiling panel (AID 1167); details: HepG2 mitochondrial potential, higher = more signal
[7] = JC-1 mitochondrial signal, unstimulated adipocytes – cell-based, JC-1 fluorescence, 3T3-L1 adipocytes, 24 h, 100 nL compound, profiling panel (AID 1168); details: JC-1 mitochondrial fluorescence, higher = more signal, called active from +8 up or from −8 down
[8] = JC-1 mitochondrial signal, unstimulated myeloma cells – cell-based, JC-1 fluorescence, RPMI8226, 24 h, 100 nL compound, profiling panel (AID 1169); details: JC-1 mitochondrial potential fluorescence, higher = more signal
[9] = JC-1 mitochondrial signal, unstimulated MM1S myeloma – cell-based, JC-1 fluorescence, 24 h, 100 nL compound, profiling panel (AID 1170); details: MM1S mitochondrial potential, higher = more signal
[10] = resazurin metabolic signal in A549 cells – cell-based, resazurin fluorescence, 24 h, PK04 Diversity Set, profiling panel (AID 1171); details: A549 viability, higher = more signal, called active from +8 up or from −8 down
Further: test concentration not given here.

Compound	z-score [1]	z-score [2]	z-score [3]	z-score [4]	z-score [5]	z-score [6]	z-score [7]	z-score [8]	z-score [9]	z-score [10]
COCCOC(=O)N1C(=O)[C@@]2(c3cc(C#Cc4ccc(OC)cc4)ccc31)[C@H](C(=O)N1CCN(c3ncccn3)CC1)[C@H]1C(=O)O[C@H](c3ccccc3)[C@H](c3ccccc3)N1[C@@H]2c1ccc(OCCO)cc1	-0.758	0.717	0.0264	-1.01	0.581	0.331	3.91 (inactive)	-0.453	-0.885	-0.212 (inactive)
CCCCC(=C=CC[C@H](O)c1ccccc1OCCO)C[C@H](O)COCc1ccccc1	0.395	0.0907	0.514	-2.92	-1.29	-0.0498	-0.643 (inactive)	-0.621	-0.611	0.189 (inactive)
CCN1C(=O)[C@H]2[C@H]3[C@H](O)[C@H](O)CC(=NOCc4ccccc4)[C@H]3CC[C@H]2C1=O	-0.803	-0.0387	-0.228	-0.463	-0.644	-1.13	-1.37 (inactive)	0.462	0.515	-0.0275 (inactive)
Cc1cc2c(nc1C)CCCN2CC(O)CN1CCN(C)CC1 (stereo not given)	0.306	0.411	-1.09	0.241	-0.342	-0.601	-0.625 (inactive)	0.142	0.842	-0.726 (inactive)
C=CCOC(=O)[C@H]1[C@@H]2C(=O)O[C@@H](c3ccccc3)[C@@H](c3ccccc3)N2[C@@H](c2ccc(OCCOC(=O)[C@H]3C[C@H]4C(=O)N[C@@H](Cc5ccccc5)C(=O)N4[C@H]3c3ccc(O)cc3)cc2)[C@]12C(=O)Nc1ccccc12	-0.794	0.689	0.642	0.0505	-0.216	-1.47	0.0241 (inactive)	-0.287	-0.718	1.7 (inactive)
CCOC(=O)[C@H](CC(C)C)NC(=O)CCC1CC(OC(=O)NCc2cccc3ccccc23)CC2(CCCC(COC(=O)NCCN3CCOCC3)O2)O1 (stereo not given in full)	0.609	0.0174	-0.667	0.109	-0.275	-0.084	-1.16 (inactive)	-0.268	-0.166	1.29 (inactive)
COC(=O)[C@@H]1CCCN1C(=O)[C@@H](C)CO	0.0364	0.512	-0.52	-2.77	-0.57	-0.952	0.514 (inactive)	-0.157	-1.32	-1.14 (inactive)
C=CCN1C(=O)[C@]2(O[C@H](CCn3cc(CCO)nn3)[C@@H]([Si](C)(C)c3ccc(OC)cc3)[C@@H]2C)c2cc(N3CCOC3=O)ccc21	0.0694	0.654	-0.316	-2.64	-1.37	0.464	-0.0813 (inactive)	-0.585	-0.539	0.333 (inactive)
O=C1C2=CC[C@H]3C(=O)N(Cc4ccc5c(c4)OCO5)C(=O)[C@H]3[C@H]2[C@H](O)[C@@H]2O[C@H]12	-0.227	0.447	0.162	0.351	-0.196	-0.275	0.00654 (inactive)	-0.223	-0.398	-0.763 (inactive)
COC(=O)C1=CCC(c2cccc(Cl)c2)O1 (stereo not given)	-0.787	-0.0098	-1.14	0.233	-0.783	-0.549	0.00619 (inactive)	-0.757	-0.428	0.107 (inactive)
[N-]=[N+]=NCc1ccccc1C[C@]1(C(=O)NCc2ccccc2)N=C(c2ccc(OCCCO)cc2)O[C@H]1c1ccccc1N=[N+]=[N-]	-0.71	0.0331	-1.03	-2.98	-4.24	0.504	-0.249 (inactive)	-1.17	-1.5	-0.883 (inactive)
COC(=O)[C@@]1(Cc2ccccc2)[C@H]2c3cc(C(=O)N4CCCC4)n(Cc4ccccn4)c3C[C@H]2CN1C(=O)c1ccccc1	-0.935	1.91	-0.924	-0.0789	-1.72	1.06	0.339 (inactive)	-0.16	0.333	-1.53 (inactive)
CCOC(=O)C1=CC[C@H]2C(=O)N(CC)C(=O)[C@@H]12	-0.148	0.0888	-0.622	-0.0999	0.0317	-0.342	-0.362 (inactive)	0.0877	-0.517	1.17 (inactive)
CC(=O)OC[C@H]1O[C@H](CCON=C(C)CCC(=O)OC[C@H]2O[C@H](C#Cc3ccccc3)C=C[C@@H]2Oc2ccc(C)cc2)C=C[C@@H]1OC(C)=O	-0.572	0.442	0.229	-2.77	-2.73	-0.797	-0.942 (inactive)	-0.199	-0.738	0.016 (inactive)
O=C1[C@H]2[C@H]3[C@H](O)[C@H](O)CC(=NO[C@@H]4O[C@H](CO)[C@@H](O)[C@H](O)[C@H]4O)[C@@H]3CC[C@H]2C(=O)N1Cc1ccccc1	0.255	-0.612	-0.379	-0.176	1.03	0.981	-0.173 (inactive)	-0.61	-1.98	0.222 (inactive)
CC(C)N1CC=CC23O[C@@H]4C=CCCOC(=O)C4[C@H]2C(=O)N(CCCCCCO)[C@@H]3C1=O (stereo not given in full)	0.647	-0.505	0.677	0.585	0.788	0.614	0.294 (inactive)	0.936	-0.768	0.711 (inactive)
O=C1C[C@@H](O)[C@@H](O)[C@@H]2[C@@H]3C(=O)N(Cc4ccc5c(c4)OCO5)C(=O)[C@@H]3CC[C@@H]12	0.254	0.797	0.0538	0.339	-0.205	-0.32	-0.409 (inactive)	-0.893	0.358	-0.14 (inactive)
CC(C)(C)N1C(=O)[C@H]2[C@H]3[C@H](O)[C@H](O)CC(=NO[C@@H]4O[C@H](CO)[C@@H](O)[C@H](O)[C@H]4O)[C@@H]3CC[C@H]2C1=O	-0.504	0.346	0.302	-0.739	-0.666	-2.11	-0.404 (inactive)	-0.018	-1.03	-0.461 (inactive)
CC(CCN1CCc2nc(-c3ccccc3)c(-c3ccccc3)cc2C1)=NOC(C)CN1CCCCc2nc(C)c(C)cc21 (stereo not given)	0.646	0.659	0.797	-1.82	-0.19	4.98	-1.28 (inactive)	0.303	0.108	0.935 (inactive)
O=C1c2ccccc2[C@@]2(Cc3ccccc3N(C3CC3)C2=O)[C@H](c2ccc(CO)cc2)N1Cc1ccccc1C(F)(F)F	0.238	0.4	-0.772	0.306	-0.522	1.13	-0.474 (inactive)	0.84	-1.56	0.164 (inactive)
COc1ccc(O[C@H]2C=C[C@@H](c3ccccc3)O[C@@H]2COC(=O)CCC(C)=NOC(C)CN2CCCCc3nc(C)c(C)cc32)cc1 (stereo not given in full)	-0.294	-0.471	0.197	-1.35	-0.666	0.775	-0.313 (inactive)	-0.508	-0.903	1.61 (inactive)
C#CCCCON=C1C[C@@H](O)[C@@H](O)[C@@H]2[C@@H]3C(=O)N(Cc4ccccc4)C(=O)[C@@H]3CC[C@H]12	0.416	0.798	-0.969	0.772	0.477	0.843	0.381 (inactive)	0.379	-0.901	0.97 (inactive)
COC(=O)[C@H](C)NC(=O)CCC1CC(OC(=O)NCc2cccc3ccccc23)CC2(CCCC(COC(=O)NCC3CCCCC3)O2)O1 (stereo not given in full)	-0.332	-0.687	0.385	-0.875	0.913	1.38	-0.477 (inactive)	-0.188	-0.652	0.458 (inactive)
Cc1cc(C)c(-c2cc([C@H](C)ON=C3[C@H]4CCn5c(=O)n(-c6ccccc6)c(=O)n5[C@H]4[C@H](O)[C@@H]4O[C@H]34)on2)c(C)c1	-0.605	-0.91	-0.887	-2.95	-3.87	0.668	-0.803 (inactive)	-1.24	-2.39	-0.776 (inactive)
CC(C)[C@@H](OCc1ccccc1)[C@H](C)C=NO[C@H](C)c1cn([C@H](CO)Cc2ccccc2)nn1	-0.22	0.315	0.235	-0.192	0.153	-1.15	0.629 (inactive)	0.339	0.115	-1.02 (inactive)
CCN1C(=O)[C@H]2[C@H]3[C@H](O)[C@H](O)CC(=NOCC=C(C)CCC=C(C)C)[C@H]3CC[C@H]2C1=O	-0.107	0.393	-0.118	0.805	0.169	-0.702	0.0735 (inactive)	0.568	0.0613	-1.01 (inactive)
N#Cc1ccc(NN2C(C(O)c3cccc4ccccc34)C=CC3C(=O)N(c4ccccc4)C(=O)C32)cc1 (stereo not given)	-0.762	-0.506	1.52	0.0966	0.224	-0.452	0.226 (inactive)	-0.312	-0.0109	0.325 (inactive)
Cn1cccc1C(O)C1C=CC2C(=O)NC(=O)C2N1Nc1ccccn1 (stereo not given)	-1.77	-0.0273	-2.88	-1.99	-3.88	-4.01	1.73 (inactive)	-1.11	-1.88	-1.14 (inactive)
C[C@H]1CC[C@@H](C(=O)O)N[C@@H]1c1ccc(C#CCN(C)C)cc1	0.683	0.398	0.777	0.601	-0.338	0.984	0.461 (inactive)	-0.562	0.921	0.413 (inactive)
